# Experimental data published in PubChem BioAssay.
# “And” between values parts separate entries of the source, which are not always exact repeats. Equal entries are not always repeated. The source made the active and inactive calls.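 Rule for the calls, unless noted: active = thallium flux through the channel raised or lowered by more than 3 SD from vehicle-only wells, actives on both sides; inactive = the rest.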
# Key:
# [1] = P. berghei load reduction in hepatocytes – cell-based, HepG2, luciferase luminescence, HepG2 viability, primary screen (AID 624349; in the data active = parasite load remaining mostly below about 12%, no sharp cut-off; inactive = mostly above about 10%;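 note: 100% = mean of DMSO negative control wells on the same plate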); details: P. berghei liver stage in HepG2, luciferase luminescence, concentration not given here; parasite load remaining: stronger effect = lower value; viability: measured here: HepG2 viability without parasites
# [2] = signal quenchers or enhancers, Cy5 substrate/SSB – biochemical, NIH Clinical Collection, E. coli SSB, artefact control for HCV NS3 helicase inhibitor project (AID 743268; call rule not given here); details: Cy5-oligo bound E. coli SSB, fluorescence interference
# [3] = test system: Hepatitis C virus NS3 helicase; assay: blockers of NS3h binding to DNA – biochemical, fluorescence polarization, NIH Clinical Collection, primary screen (AID 743270; call rule not given here); details: NS3 helicase binding to Cy5-dT15 DNA, stronger effect = higher value, concentration not given here
# [4] = molecular target: Single-stranded DNA-binding protein (Escherichia coli (strain K12)) (UniProt P0AGE0); assay: SSB-ssDNA binding inhibitors – biochemical, fluorescence polarization, NIH Clinical Collection, counter-screen for HCV NS3 helicase inhibitor project (AID 743271; in the data active = inhibition above about 28%); details: E. coli SSB-DNA binding, stronger effect = higher value, concentration not given here
# [5] = compounds distorting NS3 helicase fluorescence signal – biochemical, NIH Clinical Collection, artefact control for HCV NS3 helicase inhibitor project (AID 743272; call rule not given here;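 note: HCV NS3 helicase with a Cy5 labelled single stranded DNA probe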); details: fluorescence interference counterscreen, HCV NS3 helicase assay; stronger effect = lower value
# [6] = test system: Neuropilin-2 / VEGF-C interaction (human); assay: small molecules blocking Neuropilin-2/VEGF-C interaction – biochemical, microplate binding format, z-score (AID 743281; call rule not given here); details: microplate NRP2/VEGF-C binding assay; stronger effect = lower value
# [7] = molecular target: 6-phosphogluconate dehydrogenase, decarboxylating (Homo sapiens) (UniProt P52209); assay: inhibition of human phosphogluconate dehydrogenase – biochemical, recombinant enzyme, NADPH absorbance, primary screen (AID 1159550;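 active = at least 20% inhibition of 6-phosphogluconate dehydrogenase activity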); details: recombinant 6PGD, NADPH absorbance 341 nm; at 10 µM; stronger effect = higher value
# Chain of 6-phosphogluconate dehydrogenase, decarboxylating (Homo sapiens) (P52209 whole entry, looked up): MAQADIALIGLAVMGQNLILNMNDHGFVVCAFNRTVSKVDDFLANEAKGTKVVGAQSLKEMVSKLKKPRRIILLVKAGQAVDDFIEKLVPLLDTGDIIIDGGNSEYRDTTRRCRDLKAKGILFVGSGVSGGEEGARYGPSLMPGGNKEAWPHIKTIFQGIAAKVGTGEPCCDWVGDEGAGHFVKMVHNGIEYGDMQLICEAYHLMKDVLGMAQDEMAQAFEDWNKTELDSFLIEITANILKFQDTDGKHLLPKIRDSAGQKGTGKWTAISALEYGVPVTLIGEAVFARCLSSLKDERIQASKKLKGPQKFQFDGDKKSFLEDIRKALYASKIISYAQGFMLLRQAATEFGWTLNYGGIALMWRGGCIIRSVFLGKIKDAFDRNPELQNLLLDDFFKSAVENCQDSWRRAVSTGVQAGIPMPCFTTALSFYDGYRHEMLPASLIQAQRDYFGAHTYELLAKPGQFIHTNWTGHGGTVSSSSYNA
# [8] = modulation of C. elegans fzo-1 (AID 1259413; call rule not given here;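 note: fzo-1 mutant C. elegans worms in liquid wells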); details: C. elegans fzo-1 modulator screen, mean read-out; stronger effect = higher value
# [9] = EMT-state selective cytotoxicity in co-culture – imaging, PC-3E GFP, TEM4-18 mCherry, primary screen (AID 1345086;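 active = compounds killing one labelled cell type while sparing the other, by normalised counts and ratio limits, not self-fluorescent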;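 note: cells exposed to compound for 72 h before imaging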;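 for red/green cell ratio (normalised): normalised mesenchymal count divided by normalised epithelial count so high means epithelial killing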); details: PC-3E GFP / TEM4-18 mCherry co-culture, imaging cell counts, at 1 µM
# [10] = test system: Aerobactin synthetase IucA (Klebsiella pneumoniae hvKP1); assay: IucA enzyme inhibition, primary screen, biochemical, Spectrum library (AID 1346200; call rule not given here;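 note: 100% = wells without compound and 0% = wells lacking enzyme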); details: malachite green pyrophosphate, A620, at 8 µM, stronger effect = lower value
# [11] = viability loss with induced miR-34 in A549 – imaging, A549 dox-inducible miR-34, nuclei and caspase counts, primary screen (AID 1347080;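 active = compounds whose cell count with miR-34 switched on is under 0.7 times the count with it off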); details: A549 miR-34 inducible, Hoechst nuclei count, 48 h
# [12] = MELAS cybrid and Rieske KO viability enhancers – cell-based, MELAS cybrids, Rieske KO mouse fibroblasts, CellTiter-Glo, primary screen (AID 1508586;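 active = mean z-score across replicates of 1.96 or higher in either the MELAS or the Rieske mutant cell line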;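 note: z relative to plate mean and SD of compound and empty wells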); details: low glucose
# [13] = molecular target: NAD(+) hydrolase SARM1 (Homo sapiens) (UniProt Q6SZW1); assay: blocking NAD cleavage by SARM1 SAM-TIR – cell lysate, NAD-Glo luminescence (AID 1508614;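 active = compound whose remaining NAD level is above about 45 nM, limit read from the data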;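 note: higher remaining NAD means stronger inhibition of SARM1 NADase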); details: SAM-TIR HEK293T lysate NADase, at 1 µM, stronger effect = higher value
# Chain of NAD(+) hydrolase SARM1 (Homo sapiens) (Q6SZW1 whole entry, looked up, the tested form may be a part): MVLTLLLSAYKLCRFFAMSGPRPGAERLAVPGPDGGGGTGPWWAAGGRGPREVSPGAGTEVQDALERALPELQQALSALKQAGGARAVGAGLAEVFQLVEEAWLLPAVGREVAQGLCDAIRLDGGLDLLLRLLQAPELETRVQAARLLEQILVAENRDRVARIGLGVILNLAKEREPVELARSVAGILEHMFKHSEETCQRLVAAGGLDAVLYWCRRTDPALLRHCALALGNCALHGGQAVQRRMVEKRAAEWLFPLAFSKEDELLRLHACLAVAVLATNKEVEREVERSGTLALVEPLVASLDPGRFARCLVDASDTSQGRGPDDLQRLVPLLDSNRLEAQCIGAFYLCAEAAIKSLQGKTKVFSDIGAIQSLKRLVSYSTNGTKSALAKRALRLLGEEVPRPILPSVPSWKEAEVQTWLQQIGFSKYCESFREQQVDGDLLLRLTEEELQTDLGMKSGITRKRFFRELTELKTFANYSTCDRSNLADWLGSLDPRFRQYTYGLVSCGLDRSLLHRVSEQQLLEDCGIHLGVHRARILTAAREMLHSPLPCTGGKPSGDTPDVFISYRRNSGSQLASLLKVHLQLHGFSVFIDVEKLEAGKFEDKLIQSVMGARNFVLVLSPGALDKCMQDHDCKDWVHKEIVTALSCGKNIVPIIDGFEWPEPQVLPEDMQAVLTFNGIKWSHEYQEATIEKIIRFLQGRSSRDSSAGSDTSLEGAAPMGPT
# [14] = molecular target: Mitogen-activated protein kinase 7 (Homo sapiens) (UniProt Q13164); assay: Gal4-ERK5 driven luciferase induction – cell-based, HTS, primary screen (AID 1508626;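 active = luciferase signal above three times the same-plate solvent-only control wells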;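 note: luciferase driven by Gal4-ERK5 fusion binding five Gal4 sites before minimal TATA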); details: HeLa Gal4-ERK5 transactivation, 18 h, at 5 µM, stronger effect = higher value
# Chain of Mitogen-activated protein kinase 7 (Homo sapiens) (Q13164 whole entry, looked up, the tested form may be a part): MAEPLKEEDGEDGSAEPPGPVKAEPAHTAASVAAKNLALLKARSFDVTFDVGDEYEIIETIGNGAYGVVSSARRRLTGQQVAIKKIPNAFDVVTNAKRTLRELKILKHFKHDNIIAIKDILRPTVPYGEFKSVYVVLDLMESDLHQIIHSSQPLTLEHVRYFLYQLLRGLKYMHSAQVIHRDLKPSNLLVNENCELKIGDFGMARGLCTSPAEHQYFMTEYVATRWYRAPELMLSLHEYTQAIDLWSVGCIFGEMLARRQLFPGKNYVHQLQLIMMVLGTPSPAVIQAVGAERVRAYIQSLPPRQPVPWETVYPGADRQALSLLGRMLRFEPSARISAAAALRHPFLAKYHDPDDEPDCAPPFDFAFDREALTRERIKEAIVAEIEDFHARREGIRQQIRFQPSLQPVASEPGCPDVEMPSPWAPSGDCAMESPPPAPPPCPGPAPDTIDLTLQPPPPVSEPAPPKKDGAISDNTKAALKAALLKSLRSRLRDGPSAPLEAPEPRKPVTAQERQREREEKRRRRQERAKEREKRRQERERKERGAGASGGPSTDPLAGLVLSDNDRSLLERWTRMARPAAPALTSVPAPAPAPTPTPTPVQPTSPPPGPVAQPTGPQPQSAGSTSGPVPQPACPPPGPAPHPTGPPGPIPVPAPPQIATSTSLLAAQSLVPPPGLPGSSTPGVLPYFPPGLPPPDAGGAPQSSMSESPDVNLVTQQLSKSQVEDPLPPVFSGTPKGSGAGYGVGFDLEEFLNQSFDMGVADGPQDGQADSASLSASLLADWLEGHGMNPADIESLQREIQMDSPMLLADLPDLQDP
# [15] = galactose survival enhancers in mitochondrial complex I cybrids – cell-based, galactose medium, ATP luminescence, primary screen (AID 1645843;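 active = z-score of at least 1.8 in each of two replicates, scored against plate mean and spread of sample wells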;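 note: positive z means more ATP and so rescue of galactose-driven cybrid death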); details: complex I mutant cybrid cells, 72 h, stronger effect = higher value
# F380Y = assay: BK channel mutant inhibitors and activators – cell-based, U2OS BacMam, thallium flux, beta subunits, selectivity assay, profiling panel (AID 1259406); details: U2OS BacMam BK variants, at 30 µM;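 note: initial slope of Thallos dye fluorescence rise after thallium is added; log ratio against the mean of 0.3% DMSO vehicle wells on the same plate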
# F380Y/beta1 = assay: as above; details: U2OS BacMam BK variants, at 30 µM
# F380Y/beta2Delta = assay: as above; details: U2OS BacMam BK variants, at 30 µM
# F380Y/beta4 = assay: as above; details: U2OS BacMam BK variants, at 30 µM
# [16] = molecular target: Calcium-activated potassium channel subunit alpha-1 (Homo sapiens) + Leucine-rich repeat-containing protein 26 (Homo sapiens) (UniProt Q12791+Q2I0M4); assay: as above; details: U2OS BacMam BK variants, F380Y/Slo1WT/gamma1, at 30 µM
# Chain of Calcium-activated potassium channel subunit alpha-1 (Homo sapiens) + Leucine-rich repeat-containing protein 26 (Homo sapiens) (Q2I0M4 whole entry, looked up, one chain of several): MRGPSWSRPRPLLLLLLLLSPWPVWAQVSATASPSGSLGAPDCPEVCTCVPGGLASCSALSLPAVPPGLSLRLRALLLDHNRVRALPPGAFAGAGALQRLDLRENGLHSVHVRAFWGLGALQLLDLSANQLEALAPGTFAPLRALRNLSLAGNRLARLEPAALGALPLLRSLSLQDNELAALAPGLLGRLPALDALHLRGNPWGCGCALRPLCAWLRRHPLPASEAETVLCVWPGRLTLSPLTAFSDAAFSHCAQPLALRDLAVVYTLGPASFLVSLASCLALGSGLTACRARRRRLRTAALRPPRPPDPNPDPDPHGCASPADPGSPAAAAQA
# R275C = assay: as above; details: U2OS BacMam BK variants, at 30 µM
# R275C/beta1 = assay: as above; details: U2OS BacMam BK variants, at 30 µM
# R275C/beta2Delta = assay: as above; details: U2OS BacMam BK variants, at 30 µM
# R275C/beta4 = assay: as above; details: U2OS BacMam BK variants, at 30 µM
# R275C/Slo1WT/beta2 = assay: as above; details: U2OS BacMam BK variants, at 30 µM
compound,measurement,setting,value
NC(=O)CS(=O)C(c1ccccc1)c1ccccc1 (configuration not stated),parasite load remaining,[1],153% (inactive) and 44.2% (inactive) and 93% (inactive)
same,viability,[1],83% and 104% and 71.7%
same,fluorescence ratio,[2],1 (inactive)
same,inhibition,[3],0.4% (inactive)
same,inhibition,[4],-3.18% (inactive)
same,fluorescence ratio,[5],0.98 (inactive)
same,z-score,[6],0.787 (inactive)
same,inhibition,[7],-7.07% (inactive)
same,mean signal,[8],263 (inactive)
same,red/green cell ratio (normalised),[9]; actives lie on both sides,1.19 (inactive)
same,normalised cell number,[9]; measured here: epithelial PC-3E GFP cell survival,1.04
same,normalised cell number,[9]; measured here: mesenchymal TEM4-18 mCherry cell survival,1.24
same,activity remaining,[10],120% (inactive)
same,fold change,[11]; stronger effect = lower value,0.912 (inactive) and 0.928 (inactive) and 0.913 (inactive)
same,fold change,[11]; measured here: relative caspase fold change +Dox/-Dox,0.934 and 0.471 and 9.69
same,cell count,"[11]; measured here: total cells with miR-34 induction, stronger effect = lower value",8970 and 9060 and 12100
same,cell count,[11]; measured here: total cells without miR-34 induction,9830 and 9770 and 13200
same,z-score,"[12]; MELAS cybrid survival, CellTiter-Glo 48 h, stronger effect = higher value",0.264 (inactive)
same,z-score,"[12]; Rieske KO mouse fibroblast survival, CellTiter-Glo 72 h",0.0685
same,remaining NAD,[13],10 nM (inactive)
same,luciferase signal,[14],40 AU (inactive)
same,z-score,[15],0.66 (inactive)
same,log fold change Tl+ flux,F380Y,-0.0264 (inactive)
same,log fold change Tl+ flux,F380Y/beta1,0.0487 (inactive)
same,log fold change Tl+ flux,F380Y/beta2Delta,0.0296 (inactive)
same,log fold change Tl+ flux,F380Y/beta4,0.00509 (inactive)
same,log fold change Tl+ flux,[16],-0.00311 (inactive)
same,log fold change Tl+ flux,R275C,-0.0429 (inactive)
same,log fold change Tl+ flux,R275C/beta1,0.0162 (inactive)
same,log fold change Tl+ flux,R275C/beta2Delta,0.0129 (inactive)
same,log fold change Tl+ flux,R275C/beta4,0.0208 (inactive)
same,log fold change Tl+ flux,R275C/Slo1WT/beta2,0.0297 (inactive)
